This is a sample that favours compounds with a hit; in the whole collection about 19% have one here.
TDP1 cell noCPT = qHTS for Inhibitors of human tyrosyl-DNA phosphodiesterase 1 (TDP1): qHTS in cells in absence of CPT | DT40 Tdp1-/- hTDP1 cells, no CPT, ATP luminescence, 48 h | hit rate 15% among 420,000 | Potency, µM (series often up to 46.2 µM), without a hit: at the top dose activity change, negative = growth inhibition, usual class: inhibitors; note: potency is the fitted concentration of half-maximal effect; nearly all actives have a fitted effect of over 55% in size
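No-CPT arm: Tdp1-/-;hTDP1 DT40 cells (400/well) plus compounds, incubated ≥48 hr at 37 °C. Readout CellTiter-Glo luminescence.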
TDP1 cell CPT = qHTS for Inhibitors of human tyrosyl-DNA phosphodiesterase 1 (TDP1): qHTS in cells in presence of CPT | AID 686979, 2013 | chicken DT40 Tdp1-/-;hTDP1 cells + 20 nM CPT, ATP luminescence, 48 h | Potency, µM (titrated, usually from 46.2 µM), for inactives: at the top dose activity change, negative = growth inhibition, usual class: inhibitors | hit rate 12% among 420,000; note: potency is the fitted concentration of half-maximal effect; nearly all actives have a fitted effect of over 55% in size
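Cell growth measured by CellTiter-Glo luminescence after a minimum 48 h, 37 C compound exposure with 20 nM CPT in Tdp1-knockout DT40 cells stably expressing hTDP1, seeded 400/well; qHTS titration format.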
HT1080-NT tox = qHTS for induction of synthetic lethality in tumor cells producing 2HG: qHTS for the HT-1080-NT fibrosarcoma cell line | hit rate 1.6% among 360,000 | Potency, µM (doses to about 46.1 µM), inactives show at the top dose activity, negative = less viability, usual class: cytotoxic | HT-1080-NT fibrosarcoma viability, CellTiter-Glo ATP luminescence, 48 h;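 note: NT is the 2HG producing partner of a matched IDH1 knockdown line; potency is the fitted concentration of half-maximal effect; 0% = DMSO-treated cells and -100% = media-only wells without cells; nearly all actives have a fitted effect of over 55% in size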
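Read-out is CellTiter-Glo luminescence after 10 minutes at room temperature, following 48 hours' compound treatment of HT-1080-NT cells (750 cells/well, RPMI, 5% FBS, 37 degrees C).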
HT1080 IDH1KD tx = qHTS for induction of synthetic lethality in tumor cells producing 2HG: qHTS for the HT-1080-IDH1KD cell line; HT-1080 IDH1 knockdown viability, ATP luminescence, 48 h; Potency, µM (highest dose often 46.1 µM), for inactives: top-dose activity, negative = toxicity, actives largely listed as cytotoxic; AID 686971, 2013; hit rate 2% among 360,000;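 note: potency is the fitted concentration of half-maximal effect; 0% = DMSO wells and -100% = cell-free medium wells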
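In this qHTS, HT-1080 cells depleted of IDH1 are exposed for 48 h at 37 °C to compound titrations. Toxicity is scored from CellTiter-Glo luminescence, with DMSO as full viability and medium alone as none.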
IL1B secr inh = qHTS for Inhibitors of Inflammasome Signaling: IL-1-beta AlphaLISA Primary Screen | activity change, % at 57.5 µM | hit rate 4.7% among 360,000 | THP-1 LPS/ATP IL-1B secretion, AlphaLISA, 16 h; hits give low values; in the data active = activity change below about -50%; inconclusive = mostly about -30% to -49%
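THP-1 cells pretreated 1 hr with compounds (up to 57.5 uM final), then stimulated with LPS (250 ng/mL final) plus ATP (1.25 mM final); secreted IL-1B measured by AlphaLISA after 16 hr, decreased signal indicating inhibition.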
Starred values were filed as active, the others as inactive; i = inactive; ? = inconclusive; nt = no result given; [ ] = remark or other dose. Unless noted, calls come from the whole dose curve; as a rule, active = well fitted curve in the direction sought with a large enough effect; inconclusive = small, poorly fitted or top-dose-only effect, or another doubt; inactive = no such curve, though single readings can be large; an effect the other way counts as inactive or inconclusive. Unless noted, % is set by controls: 0 for no effect and ±100 for the full control effect.

SMILES	TDP1 cell noCPT	TDP1 cell CPT	HT1080-NT tox	HT1080 IDH1KD tx	IL1B secr inh
COc1ccc(C(CC(=O)O)N2Cc3ccccc3C2=O)cc1OC (stereo unspecified)	11.2%	2.8%	8.7%	12.9%	7.6
O=C(OCC(=O)N1CCCc2ccccc21)c1cnc(Cl)c(Cl)c1	7.3%	-8.6%	-3.1%	-5.6%	-84.8*
Cc1nc2ccccc2nc1OCc1ccc([N+](=O)[O-])cc1	?	-17.7%	20.0%	-1.7%	-15.0
CCOc1ccc(CCNC(=O)c2ccc(Cl)c(S(=O)(=O)N3CCOCC3)c2)cc1OCC	23.1µM*	20.6µM*	-10.0%	-6.5%	33.6
CCOC(=O)c1c(-c2cccs2)csc1NC(=O)CN(CC)CC	?	?	-4.2%	-22.0%	42.0
CC(=O)c1cc(F)ccc1OCC(=O)N1CCCc2ccccc21	?	?	11.3%	10.2%	10.5
COc1ccc(NC(=O)c2cccc3c(-c4cnn(C)c4)coc23)cc1	23.1µM*	?	-11.2%	-19.9%	?
O=C(c1ccco1)N(Cc1ccc2c(c1)OCO2)Cc1cc2cc3c(cc2[nH]c1=O)OCO3	2.1%	-4.3%	1.4%	-1.8%	-11.6
c1csc(-c2cn3ccc4ccccc4c3n2)c1	-18.6%	-13.7%	-19.4%	-29.5%	-62.0*
COc1cc2c(NC3CCN(C)CC3)nc(N3CCCN(C)CC3)nc2cc1OCCCN(C)C	?	?	2.7%	9.4%	nt
CSC1=N/C(=C\c2cccc(Cl)c2)C(=O)N1N(C)C	20.6µM*	?	16.4%	17.9%	5.4
COc1ccc(C(=O)NCCN2Cc3cc(C)ccc3OC(C)C2)c(OC)n1 (stereo unspecified)	-17.5%	7.8%[9.04 µM]	nt	nt	nt
CCCCCCCCN1[C@@H](CC(=O)OC)c2cc(C(F)(F)F)ccc2S1(=O)=O	?	?	-0.7%	-2.4%	30.0
COC(=O)c1ccc(CN2CCCC(CNC(=O)Cc3ccc(OC)cc3)C2)cc1 (stereo unspecified)	10.4%	-3.1%	3.7%	-2.3%	16.5
Cn1c(SCC(=O)NCC2CCCO2)ncc(C(=O)Nc2ccccc2)c1=O (stereo unspecified)	23.1µM*	25.9µM*	-17.9%	-8.4%	-74.4*
COc1ccc(CCNc2cc(-c3ccccc3)nc3ncnn23)cc1	?	23.1µM*	0.0%	-13.2%	-0.3
COC(=O)c1cc(Br)c(=O)n(Cc2ccc(OC)c(OC)c2)c1	-27.3%	-11.6%	0.5%	-4.5%	-11.2
COc1ccc(NS(=O)(=O)c2ccc(-c3cnc(C4CC4)o3)cc2)cc1OC	1.64µM*	2.06µM*	14.6µM*	14.6µM*	9.6
CCOC(=O)C1(Cc2cccc(OC)c2)CCN(Cc2ccc(C)s2)CC1	18.4µM*	20.6µM*	-24.9%	?	-118.1*
Cc1cccc(CC(C)NC(=O)c2oc3c(F)cccc3c2C)n1 (stereo unspecified)	10.3µM*	?	-5.9%	-13.3%	-0.5
N#Cc1cccc(N2[C@@H](Cc3cc4ccccc4n3Cc3ccccc3)COC[C@H]2Cc2ccc3ccccc3c2)c1	-9.4%	-9.7%	6.9%	8.9%	12.0
Cc1ccc2oc(-c3ccc(NC(=O)c4cccnc4)cc3)nc2c1	20.6µM*	?	-4.3%	-1.0%	-8.6
CCOc1ccc(Nc2nc(C)c(NC(=O)c3cccc(F)c3)c(Nc3ccc(OCC)cc3)n2)cc1	0.517µM*	0.651µM*	nt	nt	nt
O=C(Nc1cccc(-c2nc3ccccc3o2)c1)c1cccnc1	20.6µM*	?	-10.6%	-6.3%	10.6
CC(C)C[C@@H]1CN=C(N)N1C[C@@H]1CCCN1C[C@H](C)N1C[C@@H](Cc2ccccc2)N(CCc2ccc(Cl)c(Cl)c2)C1=N	?	18.4µM*	0.2%	-2.7%	0.0
SMILES	TDP1 cell noCPT	TDP1 cell CPT	HT1080-NT tox	HT1080 IDH1KD tx	IL1B secr inh
O=C(/C=C/c1ccccc1Cl)Nc1ccc(-c2nnc3n2CCCCC3)cc1	-7.9%	14.9%	27.2%	?	0.5
CC(C)(C)C(=O)O/N=C(\N)c1ccc([N+](=O)[O-])s1	6.51µM*	6.51µM*	?	-8.1%	0.0
O=C(C1CCN(S(=O)(=O)c2cc(Cl)ccc2Cl)CC1)N1CCOCC1	-3.7%	-11.4%	-11.5%	-9.5%	-57.1*
Cc1ccc(N2CCN(C(=O)Nc3cccc([N+](=O)[O-])c3)CC2C)cc1 (stereo unspecified)	?	-8.0%	-7.8%	-9.5%	-70.8*
O=C(CCNS(=O)(=O)c1ccccc1C(F)(F)F)N1CCN(C(c2ccccc2)c2ccccc2)CC1	8.2µM*	11.6µM*	-4.5%	-9.9%	-3.6
O=C(/C=C/c1ccoc1)c1ccccc1O	-13.4%	16.9%	2.7%	-1.1%	30.3
OC(c1ccccc1)(c1ccccc1)c1ccn[nH]1	6.3%	-7.1%	0.0%	-0.3%	32.6
COc1ccc(Cl)cc1NC(=O)Nc1cccc([N+](=O)[O-])c1C	23.1µM*	?	-7.4%	-8.7%	-5.7
Clc1ccc(-c2nc(C3CCCCC3)no2)cc1	9.3%	6.6%	16.0%	17.3%	1.8
O=C(Nc1cccc(Cl)c1N1CCOCC1)c1ccc(Br)o1	10.3µM*	10.3µM*	-0.7%	-2.1%	-1.8
CCCn1c(C(O)c2cc(OC)c(OC)c(OC)c2)nc2ccccc21 (stereo unspecified)	20.6µM*	?	-0.4%	0.5%	45.3
CCOc1ccc(N2Cc3ccccc3C2)cc1	?	-19.9%	8.3%	3.4%	5.7
COc1cc(C)c(/C=C/C(C)=C/C=C/C(C)=C/C(=O)O)c(C)c1C	?	?	-1.0%	-27.7%	37.5
O=S(=O)(Nc1cccc(C(F)(F)F)c1)c1ccc(-c2cnc(C3CC3)o2)cc1	2.59µM*	3.66µM*	nt	nt	nt
C=CC[N@@+]12CC[C@@]34c5ccccc5N5/C=C6/[C@H]7C[C@H]8[C@@]9(CC[N@@+]8(CC=C)C/C7=C/CO)c7ccccc7N(/C=C(/[C@@H](C[C@@H]31)/C(=C\CO)C2)[C@H]54)[C@@H]69	-1.5%[21.1 µM]	1.3%[21.1 µM]	nt	nt	nt
Cc1ccc(-n2nc3c(N4CCCC(C(=O)NCc5ccc(Cl)cc5)C4)nnc(C)c3c2C)cc1 (stereo unspecified)	18.4µM*	9.2µM*	nt	nt	nt

From PubChem BioAssay
